Assay results as given in PubChem BioAssay AID588855 (National Center for Advancing Translational Sciences (NCATS), 2011).
Screen size: about 410,000 compounds; about 5,000 (1.2%) were called active. Another 13% or so got no clear call; they are omitted. The call rests on the fitted dose curve; in most records, active means well fitted inhibition curve with a large enough effect; inconclusive means small, poorly fitted or top-dose-only effect; inactive means no such curve, though single readings can be large or run the other way. Many of the other results were omitted from the sample, so actives are more common in it than they were.

assay: qHTS for Inhibitors of TGF-b; settings: HepG2 CAGA-GFP TGF-b/SMAD3 reporter, GFP fluorescence, 18 h, TGF-beta stimulated, 500 pg/mL final; series mostly up to 46.1 µM; further: nearly all actives have a fitted effect of over 65% in size
In short: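 GFP signal (ex488/em500-530) from TGF-beta-stimulated HEPG2 CAGA-GFP cells, 500 pg/mL final, 18 h at 37 degrees C in DMEM plus 1% FBS, normalized to unstimulated and DMSO-stimulated controls.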
Potency means the concentration at half of the fitted maximal effect.

Potency, active:
Cc1nnc(N2CCC(C(=O)Nc3ccc(F)cc3)CC2)c2nn(-c3ccc(Cl)cc3)c(C)c12 10 µM
CC(=NNC(=S)N1CCCCCC1)c1ccccn1 1.26 µM
CCOC(=O)c1ccc(N2C(=O)c3n[nH]c(-c4ccco4)c3C2c2ccc(O)cc2)cc1 (configuration not stated) 15.8 µM
CCCOc1ccc(F)cc1-c1cc(C(=O)Nc2ccc(F)c(Cl)c2)[nH]n1 11.2 µM
Cc1ccc(Nc2nc(CSc3nnc(-c4ccncc4)n3-c3ccccc3C)cs2)cc1 11.2 µM
Cc1ccc(Nc2nc(-c3ccc(O)cc3O)cs2)nc1 12.6 µM
Cc1nn(-c2ccccc2)c(C)c1/C=N/NC(=O)CSc1nc2ccccc2c(=O)n1-c1ccccc1 3.98 µM
Cc1ccc(NC(=O)c2nc(S(=O)(=O)Cc3cccc(C)c3)ncc2Cl)cc1 3.16 µM
CCCCN1C(=O)c2[nH]nc(-c3ccccc3O)c2C1c1cccc(OCc2ccccc2)c1 (configuration not stated) 15.8 µM
FC(F)(F)c1cc(Nc2nc3ccccc3c3nncn23)ccc1Cl 17.8 µM
Cc1oc(-c2ccccc2)nc1Cn1c(SCc2cccc(C(F)(F)F)c2)nc2cccnc21 15.8 µM
CC1CCc2c(nc3ncnn3c2Nc2ccc(OC(F)(F)F)cc2)C1 (configuration not stated) 15.8 µM
Oc1c(CN2CCN(c3ccc(F)cc3)CC2)cc(Cl)c2cccnc12 7.08 µM
COc1ccc(/C=C/C(=O)c2ccc(NS(=O)(=O)c3ccc(C)cc3)cc2)cc1O 12.6 µM
Cc1ccc(S(=O)(=O)/N=C2\C=C(NS(=O)(=O)c3ccc(C)cc3)C(=O)c3ccccc32)cc1 11.2 µM
Oc1ccc(CNc2ccccc2O)cc1 12.6 µM
CCN1CCC(O)(/C=C/c2ccc(C)cc2)C(C(=O)/C=C/c2ccc(C)cc2)C1 (configuration not stated) 11.2 µM
COc1cc(SC#N)ccc1N=Cc1c(C)[nH]n(-c2ccc(C)cc2)c1=O 10 µM
CC(=O)/C(=N\Nc1ccc(Cl)cc1Cl)Sc1cccc2cccnc12 2.82 µM

Potency, inactive:
CCOC(=O)N1CCC(NC(=O)c2cnn(-c3cccc(C)c3)c2C2CCN(C(=O)OC(C)(C)C)CC2)CC1
Cc1c(C=O)c2ccccc2n1CCOc1ccccc1
Cc1ccc(-n2c(SCC(=O)c3ccccc3)nc3c([nH]c4ccccc43)c2=O)cc1
Cc1cc(C)n(C(=O)CCNC(=O)c2ccccc2Cl)n1
CC1=NNC(=O)C1CCC(=O)N/N=C(\C)c1ccc(Cl)cc1 (configuration not stated)
CCc1ccc(NC(=O)N2CCN(C(=O)c3nsc4ccccc34)CC2)cc1
CCc1ccccc1NC(=O)c1cnn(-c2ccc(F)cc2)c1C1CCNCC1
CCOc1ccc(N(CC)C(=O)c2noc3c2COc2ccc(C)cc2-3)cc1
CCCN(CCC)CCCNC(=O)Cn1ncc2c3ccccc3n(Cc3ccccc3)c2c1=O
Cc1cccc(NC(=O)C2CCCN(C(=O)NCc3ccccc3)C2)c1C (configuration not stated)
CCN(C(=O)Cn1cnc2sc(C)c(S(=O)(=O)N3CCN(c4ncccn4)CC3)c2c1=O)c1ccccc1F
CCn1c(=O)c2cc(C(=O)Nc3cccc(C(C)=O)c3)sc2c2ccccc21
Cc1ccc(-n2c(SCC(=O)N/N=C/C=C/c3ccccc3[N+](=O)[O-])nc3ccccc3c2=O)cc1
COc1cccc(CNC(=O)CCC(=O)N2CC3CCCN3c3ccccc32)c1 (configuration not stated)
CCc1ccc(CNC(=O)C2CCN(c3nn4cc(-c5ccc(F)cc5)nc4s3)CC2)cc1
COc1cccc(Nc2nc(N)c([N+](=O)[O-])c(NCc3ccco3)n2)c1
Cc1ccc(S(=O)(=O)N(CC(=O)N/N=C/c2ccc(F)cc2)c2cccc3cccnc23)cc1
COc1ccc(/C=C/C(=O)Nc2ccc(C)cc2)cc1S(=O)(=O)N1CCOCC1
CN(NS(=O)(=O)c1cccs1)c1ncc(C(F)(F)F)cc1Cl
Cc1ccc(S(=O)(=O)n2nc(C)c(S(=O)(=O)N3CCCCCC3)c2C)cc1
Cc1ccccc1Cn1nc(C)c(NC(=O)c2cc(-c3ccc(F)cc3)on2)c1C
CC1=C(C(=O)N(C)C)CC(CC(=O)NCCc2ccccn2)C(=O)N1CCC1=CCCCC1 (configuration not stated)
O=C(c1ccccc1F)N1CCC(c2nc3c(nnn3Cc3cccc(F)c3)c(=O)[nH]2)CC1
O=C(Nc1ccccn1)C1CCN(S(=O)(=O)c2ccccc2)CC1
CC1CC(C)CN(c2oc(-c3ccc(OCc4ccc(Cl)cc4)cc3)nc2C#N)C1 (configuration not stated)
O=C(CC1C(=O)N(c2ccccc2)C(=O)N1CCc1cccs1)Nc1ccc(F)cc1 (configuration not stated)
COc1cc(OC)c(OC)cc1/C=C1\C=Cc2ccccc21
Cc1ccc(S(=O)(=O)N/N=C(\c2ccccc2)C2CC2)cc1
Cc1ccccc1C(=O)N(Cc1ccc(N(C)C)cc1)CC1CCCO1 (configuration not stated)
CCN([C@H](CO)C(C)C)S(=O)(=O)c1ccccc1Br
COc1ccccc1C1C(C(=O)N2CCCCC2)=C(C)Nc2nc3ccccc3n21 (configuration not stated)
Cn1nnc2c(N3CCN(c4ccccc4)CC3)ncnc21
COc1cc2nc(NCC(C)c3ccccc3)n3nc(-c4ccccc4)nc3c2cc1OC (configuration not stated)
O=S(=O)(c1ccc(Br)cc1)c1nnn2c1nc(NC1CCCCCC1)c1sccc12
COc1ccc(NC(=O)CCNS(=O)(=O)c2ccc3c(c2)CCCC(=O)N3)cc1Cl
CN(c1ccccc1)S(=O)(=O)c1cc(C(=O)N2CCN(c3ncccn3)CC2)ccc1Cl
Cc1cccc(NC(=O)CCn2c(=O)oc3ccccc32)c1
CC(Nc1nc(N2CCN(CCO)CC2)nc2ccccc12)c1ccccc1 (configuration not stated)
CCN(C(=O)CN1C(=O)/C(=C/c2ccc(F)cc2)SC1=S)C1CCS(=O)(=O)C1 (configuration not stated)
COc1cc2nc(C#Cc3nc4cc(OC)c(OC)cc4[nH]3)[nH]c2cc1OC
O=C(Nc1ccc(Br)cn1)c1ccc([N+](=O)[O-])cc1Cl
COc1ccc(NC(=O)CSc2nccn2C2CCCC2)cc1OC
COc1ccc(CCNC(=O)c2cc(=O)c3c(C)cc(C)cc3o2)cc1OC
CC(C)Oc1ccc(NC(=O)c2cc3ccccc3o2)cc1
COc1ccc(CNc2nc(-c3ccccc3)nn2C(=O)c2ccccc2OC)cc1
Cc1nc2ccn(Cc3cccnc3)c(=O)c2cc1C(=O)N1CCN(c2ccccc2F)CC1
O=C(NC1CC(=O)N(c2ccc(F)cc2)C1)C1CCCCC1 (configuration not stated)
Cc1cc(-c2ccc(C)c(S(=O)(=O)N3c4ccccc4CC3C)c2)on1 (configuration not stated)
COc1ccc(-c2nc(Cn3c(=O)cc(C)c4c(C)nn(-c5ccccc5)c43)c(C)o2)cc1OC
O=C(CC(c1cccs1)N1Cc2ccccc2C1=O)Nc1ccc(F)cc1F (configuration not stated)
Cc1ccc2nc(CNC(=O)c3ccccc3)[nH]c2c1
COC(=O)c1cnn(-c2ccc(C(=O)Nc3ccc(OC(F)(F)F)cc3)cc2)c1N
O=C(NCCN1CCOCC1)c1cc(Sc2cccc(Cl)c2)nc2ccccc12
CC(Sc1oc(-c2ccco2)nc1S(=O)(=O)c1ccc(Br)cc1)c1ccccc1 (configuration not stated)
Cc1ccc(-n2nnnc2CNC(=O)c2ccccc2C)cc1C
Cc1cc(C)cc(OC(C)C(=O)Nc2nc3c(s2)CCCC3)c1 (configuration not stated)
O=C1NC[C@H](Cc2ccc(O)cc2)N(C[C@H]2CCCN2C[C@H](Cc2ccccc2)N2C[C@H](Cc3ccccc3)N(CCc3ccccc3)C(=O)C2=O)C1=O
CCOC(=O)c1c(C)[nH]c(C)c1S(=O)(=O)NCC(=O)NCc1cccc(C)c1
O=C(Cn1ncc2c3ccccc3n(Cc3ccccc3)c2c1=O)NC1CCCCCC1
Cc1nn(Cc2ccc(Cl)cc2)c(Cl)c1/C=N/NC(=O)CNc1ccccc1F
COCCNS(=O)(=O)c1cc(-c2nn3c(C)nnc3c3ccccc23)ccc1C
OC(Cc1ccc2ccccc2n1)c1ccc(Cl)c(Cl)c1 (configuration not stated)
COc1ccc(CCNC(=O)CCc2c(C)nc3c(c(C)nn3-c3ccc(C)c(C)c3)c2C)c(OC)c1OC
O=S(=O)(NCc1ccccn1)c1ccc(Br)s1
O=C(COC(=O)c1ccccc1OCCOc1ccccc1)Nc1cccc(Br)c1
O=C(Nc1ccc([N+](=O)[O-])cc1)c1cnn2c1NC(=C1CC1)C=C2C(F)F
O=C(c1ccc2c(c1)N(Cc1ccccc1F)C(=O)c1ccccc1S2(=O)=O)N1CCOCC1
O=C(NCc1ccc(F)cc1)c1ccc2nc(N3CCCCC3)sc2c1
CCn1c2ccccc2c2cc(NC(=O)COc3ccc(C)cc3C)ccc21
CCN(CC)C(=O)[C@H]1CC(CC(=O)NCc2ccco2)C(=O)N2CCc3c([nH]c4ccccc34)[C@]12C (some centres not stated)
CC1(C)Cc2ccccc2-c2c[nH]c(=O)n21
Cc1nn(CC(=O)NCCc2ccccc2)c(=O)c2c1sc1ccccc12
O=C(COc1ccccc1C(=O)Nc1ccccc1)Nc1cccc(F)c1
